Measured values: PubChem BioAssay
Unmarked numbers belong to inactive results.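 Rule for the calls: active = GFP response above 150% of the DMSO level; inconclusive = fewer than 70 events counted for a yeast strain; inactive = the rest.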

Assay: yeast AGP1-GFP fluorescence change, single-dose – cell-based, flow cytometry, S. cerevisiae, cherry picks, confirmation (AID 2273);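 note: median GFP channel fluorescence over the whole cell population gate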
Conditions: S. cerevisiae AGP1-GFP strain, 3 h, at 10 µM

Row | Structure (SMILES) | GFP response, % of DMSO [%]
1 | CC(=O)[C@@]1(O)CC[C@H]2[C@@H]3CCC4=CC(=O)CC[C@]4(C)[C@H]3CC[C@@]21C | 96.5
2 | C[C@]12CCC(=O)C=C1CC[C@@H]1[C@@H]2C(=O)C[C@@]2(C)[C@H]1CC[C@]2(O)C(=O)CO | 104
3 | Nc1nc2c(ncn2COCCO)c(=O)[nH]1 | 102
4 | O=c1[nH]c(=O)n([C@H]2C[C@H](O)[C@@H](CO)O2)cc1F | 102
5 | O=C(O)CSC1CC(=O)N(c2ccc(Cl)c(Cl)c2)C1=O (configuration not stated) | 101
6 | OC1(c2ccc(F)cc2)CSC(=Nc2cccnc2)N1Cc1ccco1 (configuration not stated) | 104
7 | Cc1cc(-n2nc(C)cc2C)n2ncc(-c3ccccc3)c2n1 | 102
